# Source: PubChem BioAssay (EPA / NIEHS)
# “And” between values parts separate entries of the source, which are not always exact repeats. Equal entries are not always repeated. Results filed as inconclusive are left out. Some compounds were tested as several samples or in several runs, with calls that do not always agree. The source made the active and inactive calls. The calls were made as follows: active = hit-call score of the fitted dose curve at least 0.9, where 1 is the maximum; inconclusive = response in the unintended direction; inactive = score below 0.9.
# Columns and labels:
# [1] = biological target: zebrafish Thyroid Hormone Receptor alpha (TRa), thraa (gene 30670) (UniProt Q98867); test: ATG_zfTRa_XSP1: Attagene TRANS-FACTORIAL Multi-Species (XSP1) HepG2 Assay for zebrafish Thyroid Hormone Receptor alpha (TRa) (AID 2283807)
# Experimental: ATG_XSP1_multi-species_TRANS is a cell-based, multiplexed assay created by modifying the existing Attagene TRANS-FACTORIAL system to include a panel of nuclear receptors from some or all the following species: human (Homo sapiens), mouse (Mus musculus), frog (Xenopus laevis), zebrafish (Danio rerio), chicken (Gallus gallus), and turtle (Chrysemys picta). The ECOTOX-FACTORIAL format uses HepG2, a human liver cell line, with measurements taken at 24 hours after chemical dosing in a 24-well plate. Xsp1 included 3 nM 6-alpha-fluorotestosterone to partially stimulate the androgen receptor.ATG_zfTRa_XSP1 is one of 29 assay components measured or calculated from the ATG_XSP1_multi-species_TRANS assay. It is designed to make measurements of mRNA induction, a form of inducible reporter, as detected with fluorescence intensity signals by Reverse transcription polymerase chain reaction (RT-PCR) and Capillary electrophoresis technology.The assay endpoint ATG_zfTRa_XSP1 was analyzed in the positive analysis fitting direction relative to DMSO as the negative control and baseline of activity. Using a type of inducible reporter, measures of mRNA for gain-of-signal activity can be used to understand the reporter gene at the transcription factor-level as they relate to the gene TR. Furthermore, this assay endpoint can be referred to as a primary readout, because this assay has produced multiple assay endpoints where this one serves a reporter gene function. To generalize the intended target to other relatable targets, this assay endpoint is annotated to the nuclear receptor intended target family, where the subfamily is non-steroidal.
# Human liver HepG2 cells are transiently transfected with multiple reporter transcription units (MRTUs) in 6-well plates using FuGene 6 reagent (Roche; 3 ml FuGene/1 mg DNA). The MRTU constructs are regulated by a cis-regulating element (promoter). […] A major difference between the CIS and TRANS system is that in CIS activities of endogenous TFs are measured, whereas the TRANS assay evaluates changes in activities of exogenous, chimeric NR-Gal4 proteins. […] At the end of 24 hour incubation, total RNA was isolated using TriZol reagent (Invitrogen). The isolated RNA is then reverse-transcribed using oligo(dT) primer and Mo-MLV reverse transcriptase (Invitrogen) with DNAse I (Ambion) treatment for 30 min. The one-tenth of the produced cDNA was amplified by PCR using Taq DNA polymerase (Invitrogen) and two reporter sequence-specific primers. The PCR products were fluorescently labeled by primer extension with 6-arboxyfluorescein (6-FAM) 5'-labeled reporter sequence-specific primer (2 min at 95 C, 20 s at 68 C and 10 min at 72 C) and these products were digested with 5U of HpaI (New England Biolabs) for 2h at 37 C. The fragments were purified using Qiaquick PCR columns (Qiagen), analyzed on an ABI 3130xL genetic analyzer (Applied Biosystems) with peak positions identified by using a set of X-rhodamine (ROX)-labeled MapMarker1000 molecular weight standards (BioVentures). The raw capillary electrophoresis data was processed using Attagraph software (Attagene).
# [2] = biological target: zebrafish Thyroid Hormone Receptor beta (TRb), thrb (gene 30607) (UniProt Q9PVE4); test: ATG_zfTRb_XSP1: Attagene TRANS-FACTORIAL Multi-Species (XSP1) HepG2 Assay for zebrafish Thyroid Hormone Receptor beta (TRb) (AID 2283809)
# Summary of the method: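 HepG2 cells transiently transfected with multiplexed GAL4-UAS reporter units expressing chimeric zebrafish TRb–Gal4. Dosed 24 h with 3 nM 6-alpha-fluorotestosterone present; reporter mRNA measured by RT-PCR, HpaI digestion and capillary electrophoresis; gain of signal versus DMSO.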
# [3] = ATG_M_06_XSP2: Attagene TRANS-FACTORIAL Multi-Species (XSP2) HepG2 Assay for M06 Transcription Factor (Internal Marker) (AID 2283811);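 also: internal background marker reporter mRNA measured by RT-PCR and capillary electrophoresis; hits are increases in signal above the DMSO baseline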
# Summary of the method: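 Cells of the human liver line HepG2 carried transfected reporter transcription units and were treated for 24 h. Induced reporter transcripts were detected by fluorescence after RT-PCR and capillary electrophoresis, with activity fitted in the gain direction against DMSO.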
# [4] = system: turtle Estrogen Receptor (ERa), gene 101933533; test: ATG_trERa_XSP2: Attagene TRANS-FACTORIAL Multi-Species (XSP2) HepG2 Assay for turtle Estrogen Receptor (ERa) (AID 2283812);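 also: actives raise reporter signal above DMSO so AC50 reflects agonist activity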
# Summary of the method: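 Readout is reporter mRNA quantified by RT-PCR with capillary electrophoresis after 24 h compound exposure, increase relative to DMSO. Uses transiently transfected human HepG2 liver cells carrying a chimeric turtle ERa-Gal4 receptor driving GAL4-UAS reporters.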
# [5] = biological target: Estrogen receptor beta (Homo sapiens) (UniProt Q92731); test: ATG_hERb_XSP2: Attagene TRANS-FACTORIAL Multi-Species (XSP2) HepG2 Assay for human Estrogen Receptor (ERb) (AID 2283813);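 also: actives raise reporter mRNA above DMSO so AC50 reflects agonist induction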
# Summary of the method: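 Transient TRANS reporter system in HepG2: after 24 h of chemical, RNA is reverse-transcribed, reporter cDNA amplified, FAM-labelled and sized by capillary electrophoresis. Induction of the human ERb-Gal4 reporter is measured relative to DMSO.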
# [6] = biological target: zebrafish Estrogen Receptor (ER1), esr1 (gene 259252) (UniProt P57717); test: ATG_zfER1_XSP2: Attagene TRANS-FACTORIAL Multi-Species (XSP2) HepG2 Assay for zebrafish Estrogen Receptor (ER1) (AID 2283816)
# Summary of the method: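 After 24 h compound exposure, RNA from transfected HepG2 cells was reverse-transcribed and reporter transcripts resolved by capillary electrophoresis. The TRANS format reads exogenous zebrafish ER1-Gal4 chimera activity on GAL4-UAS elements; gain of signal against DMSO.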
# [7] = biological target: GAL4 Transcription Factor (Internal Marker), GAL4 (gene 855828) (UniProt P04386); test: ATG_GAL4_XSP2: Attagene TRANS-FACTORIAL Multi-Species (XSP2) HepG2 Assay for GAL4 Transcription Factor (Internal Marker) (AID 2283814);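 also: GAL4 reporter mRNA background control in MRTU transfected cells not a receptor target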
# Summary of the method: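 Background-control readout: gain-of-signal fitted against DMSO. After 24 h exposure of transfected HepG2 (MRTU, GAL4-UAS reporters; 3 nM 6-alpha-fluorotestosterone, 1.5 nM norgestrel present), transcripts quantified by RT-PCR and capillary electrophoresis fluorescence.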
# [8] = system: turtle Androgen Receptor (AR), gene 101947425; test: ATG_trAR_XSP2: Attagene TRANS-FACTORIAL Multi-Species (XSP2) HepG2 Assay for turtle Androgen Receptor (AR) (AID 2283815)
# Summary of the method: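 Reporter transcripts were quantified via RT-PCR and capillary electrophoresis and fitted upward against DMSO. Transiently transfected human HepG2 cells carrying NR-Gal4 chimeras were exposed 24 h, with 3 nM 6-alpha-fluorotestosterone plus 1.5 nM norgestrel added.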
# [9] = biological target: human Thyroid hormone Receptor beta (TRb), THRB (gene 7068) (UniProt P10828); test: ATG_hTRb_XSP1: Attagene TRANS-FACTORIAL Multi-Species (XSP1) HepG2 Assay for human Thyroid hormone Receptor beta (TRb) (AID 2283808)
# Summary of the method: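 Readout is reporter mRNA induction measured by RT-PCR, fluorescent labelling and capillary electrophoresis, fitted upward relative to DMSO. Transiently transfected human HepG2 cells expressing NR-Gal4 chimeras were dosed for 24 h, medium containing 3 nM 6-alpha-fluorotestosterone.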
# [10] = ATG_XTT_Cytotoxicity_XSP1: Cytotoxicity Assessment in the Attagene TRANS-FACTORIAL Multi-Species (XSP1) HepG2 Assay (AID 2283810)
# Summary of the method: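 XTT viability readout taken at 24 hours post-dosing in HepG2 liver cells co-treated with 3 nM 6-alpha-fluorotestosterone. Signal loss relative to DMSO controls reflects cytotoxicity.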
# zebrafish Thyroid Hormone Receptor alpha (TRa), thraa (gene 30670), sequence (Q98867 whole entry, looked up): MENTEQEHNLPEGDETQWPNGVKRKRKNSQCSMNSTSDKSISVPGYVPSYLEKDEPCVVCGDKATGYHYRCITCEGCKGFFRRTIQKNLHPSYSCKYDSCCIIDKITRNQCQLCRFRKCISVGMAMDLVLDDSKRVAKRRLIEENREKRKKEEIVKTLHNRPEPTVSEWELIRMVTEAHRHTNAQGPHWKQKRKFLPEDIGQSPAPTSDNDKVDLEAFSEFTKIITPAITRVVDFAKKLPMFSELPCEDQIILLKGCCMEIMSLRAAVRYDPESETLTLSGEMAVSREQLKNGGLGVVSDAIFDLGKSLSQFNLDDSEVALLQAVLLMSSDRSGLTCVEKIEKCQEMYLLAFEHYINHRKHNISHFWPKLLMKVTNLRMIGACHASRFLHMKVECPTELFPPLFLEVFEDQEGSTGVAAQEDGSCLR
# zebrafish Thyroid Hormone Receptor beta (TRb), thrb (gene 30607), sequence (Q9PVE4 whole entry, looked up, the tested form may be a part): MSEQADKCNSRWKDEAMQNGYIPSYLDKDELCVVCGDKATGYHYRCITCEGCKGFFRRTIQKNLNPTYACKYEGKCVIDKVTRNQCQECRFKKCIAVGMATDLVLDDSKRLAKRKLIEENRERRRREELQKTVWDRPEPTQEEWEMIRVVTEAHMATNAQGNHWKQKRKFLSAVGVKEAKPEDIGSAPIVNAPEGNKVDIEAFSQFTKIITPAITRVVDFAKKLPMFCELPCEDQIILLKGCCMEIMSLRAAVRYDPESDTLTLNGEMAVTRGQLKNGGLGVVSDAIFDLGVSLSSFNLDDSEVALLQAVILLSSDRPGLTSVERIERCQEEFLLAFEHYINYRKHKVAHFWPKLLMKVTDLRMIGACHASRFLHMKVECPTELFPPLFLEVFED
# GAL4 Transcription Factor (Internal Marker), GAL4 (gene 855828), sequence (P04386 whole entry, looked up, the tested form may be a part): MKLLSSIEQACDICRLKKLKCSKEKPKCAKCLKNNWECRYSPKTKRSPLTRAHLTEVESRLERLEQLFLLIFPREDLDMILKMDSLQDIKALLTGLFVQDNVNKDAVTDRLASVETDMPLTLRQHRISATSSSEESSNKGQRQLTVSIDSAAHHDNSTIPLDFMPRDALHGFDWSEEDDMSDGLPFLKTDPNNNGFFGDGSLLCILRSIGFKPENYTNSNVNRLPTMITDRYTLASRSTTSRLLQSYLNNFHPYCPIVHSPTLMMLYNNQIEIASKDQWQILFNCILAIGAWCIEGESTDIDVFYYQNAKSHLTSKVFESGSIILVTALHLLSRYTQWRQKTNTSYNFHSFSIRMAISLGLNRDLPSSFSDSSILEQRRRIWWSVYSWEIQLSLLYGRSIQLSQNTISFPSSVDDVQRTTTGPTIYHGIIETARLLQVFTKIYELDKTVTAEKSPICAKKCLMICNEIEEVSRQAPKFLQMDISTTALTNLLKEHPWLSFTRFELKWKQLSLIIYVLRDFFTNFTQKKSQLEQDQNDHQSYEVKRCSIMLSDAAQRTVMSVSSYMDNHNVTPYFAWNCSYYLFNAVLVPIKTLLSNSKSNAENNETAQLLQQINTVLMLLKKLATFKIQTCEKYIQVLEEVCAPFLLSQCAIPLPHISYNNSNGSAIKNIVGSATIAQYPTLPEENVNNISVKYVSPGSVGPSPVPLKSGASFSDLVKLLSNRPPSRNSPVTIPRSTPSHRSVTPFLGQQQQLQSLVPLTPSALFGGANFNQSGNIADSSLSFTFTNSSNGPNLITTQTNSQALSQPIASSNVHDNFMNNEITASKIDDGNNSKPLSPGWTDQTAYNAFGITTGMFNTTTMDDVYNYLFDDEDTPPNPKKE
# human Thyroid hormone Receptor beta (TRb), THRB (gene 7068), sequence (P10828 whole entry, looked up, the tested form may be a part): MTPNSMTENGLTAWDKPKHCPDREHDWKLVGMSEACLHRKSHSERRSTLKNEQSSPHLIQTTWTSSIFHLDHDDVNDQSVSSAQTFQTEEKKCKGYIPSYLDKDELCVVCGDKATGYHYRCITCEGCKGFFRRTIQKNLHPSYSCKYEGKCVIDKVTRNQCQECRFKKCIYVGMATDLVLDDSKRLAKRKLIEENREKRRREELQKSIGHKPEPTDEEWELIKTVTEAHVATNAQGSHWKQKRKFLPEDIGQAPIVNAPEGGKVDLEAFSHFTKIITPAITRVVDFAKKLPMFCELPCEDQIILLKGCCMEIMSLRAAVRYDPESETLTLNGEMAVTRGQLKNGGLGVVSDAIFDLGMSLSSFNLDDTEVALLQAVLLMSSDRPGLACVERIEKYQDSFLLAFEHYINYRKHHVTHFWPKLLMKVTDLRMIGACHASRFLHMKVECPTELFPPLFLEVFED
# Estrogen receptor beta (Homo sapiens), sequence (Q92731 whole entry, looked up, the tested form may be a part): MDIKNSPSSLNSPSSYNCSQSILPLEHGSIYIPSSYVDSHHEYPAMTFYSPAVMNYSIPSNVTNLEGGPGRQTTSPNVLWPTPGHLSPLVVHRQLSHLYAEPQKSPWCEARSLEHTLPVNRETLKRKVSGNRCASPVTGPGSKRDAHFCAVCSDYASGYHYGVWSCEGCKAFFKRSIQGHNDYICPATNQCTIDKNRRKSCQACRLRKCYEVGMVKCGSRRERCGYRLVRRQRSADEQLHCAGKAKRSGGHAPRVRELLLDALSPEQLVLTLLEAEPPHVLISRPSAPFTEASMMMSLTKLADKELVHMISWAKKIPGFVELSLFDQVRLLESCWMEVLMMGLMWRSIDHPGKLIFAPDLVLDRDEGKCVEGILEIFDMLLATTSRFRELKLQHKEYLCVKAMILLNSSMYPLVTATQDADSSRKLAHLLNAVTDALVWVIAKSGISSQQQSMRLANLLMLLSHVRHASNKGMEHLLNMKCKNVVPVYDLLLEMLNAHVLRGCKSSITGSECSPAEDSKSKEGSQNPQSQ
# zebrafish Estrogen Receptor (ER1), esr1 (gene 259252), sequence (P57717 whole entry, looked up, the tested form may be a part): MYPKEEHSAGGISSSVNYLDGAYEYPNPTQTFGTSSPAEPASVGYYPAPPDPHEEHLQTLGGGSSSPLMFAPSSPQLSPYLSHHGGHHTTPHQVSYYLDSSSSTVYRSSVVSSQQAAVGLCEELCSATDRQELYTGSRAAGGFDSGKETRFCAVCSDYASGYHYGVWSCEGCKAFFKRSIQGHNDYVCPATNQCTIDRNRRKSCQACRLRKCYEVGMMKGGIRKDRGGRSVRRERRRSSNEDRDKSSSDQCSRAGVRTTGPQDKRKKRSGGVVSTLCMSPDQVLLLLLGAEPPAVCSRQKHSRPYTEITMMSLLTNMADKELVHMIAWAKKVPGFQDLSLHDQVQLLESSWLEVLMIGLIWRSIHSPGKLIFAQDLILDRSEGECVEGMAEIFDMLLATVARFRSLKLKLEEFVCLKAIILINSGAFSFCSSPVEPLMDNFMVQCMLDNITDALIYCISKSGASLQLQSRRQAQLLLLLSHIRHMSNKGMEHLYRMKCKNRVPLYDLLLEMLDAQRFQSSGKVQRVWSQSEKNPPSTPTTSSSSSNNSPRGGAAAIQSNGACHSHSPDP
structure (smiles),measurement,setting,value
CCCCC(CC)COC(=O)c1ccccc1C(=O)O (stereo not given),outcome,[1],inactive
same,outcome,[2],inactive
same,outcome,[3],inactive
same,AC50,[4],27.1 µM (active)
same,outcome,[5],inactive
CN(C)C(=O)Nc1ccc(Cl)c(Cl)c1,outcome,[3],inactive
same,AC50,[4],25.1 µM (active) and 18 µM (active)
same,outcome,[6],inactive
CC1(C)C(C=C(Cl)Cl)C1C(=O)OCc1cccc(Oc2ccccc2)c1 (stereo not given),outcome,[1],inactive
same,AC50,[4],42.3 µM (active)
same,outcome,[7],inactive
same,outcome,[8],inactive
CC(=O)S[C@@H]1CC2=CC(=O)CC[C@]2(C)[C@H]2CC[C@@]3(C)[C@@H](CC[C@@]34CCC(=O)O4)[C@H]12,outcome,[1],inactive
same,outcome,[9],inactive
same,outcome,[2],inactive
same,outcome,[3],inactive
same,outcome,[4],inactive
same,outcome,[5],inactive
same,outcome,[7],inactive
same,outcome,[6],inactive
N[C@@H](Cc1cc(I)c(Oc2ccc(O)c(I)c2)c(I)c1)C(=O)O,outcome,[3],inactive
same,AC50,[4],359 nM (active) and 3.85 µM (active)
same,outcome,[7],inactive
same,outcome,[8],inactive
same,AC50,[6],5090 nM (active)
same,outcome,[6],inactive
CC(C)CCCCCCc1ccc(O)cc1,outcome,[2],inactive
same,outcome,[3],inactive
same,AC50,[4],0.989 µM (active)
same,outcome,[5],inactive
same,AC50,[6],5750 nM (active)
CCN(Cc1c(F)cccc1Cl)c1c([N+](=O)[O-])cc(C(F)(F)F)cc1[N+](=O)[O-],AC50,[4],2.15 µM (active)
same,outcome,[4],inactive
same,outcome,[5],inactive
same,outcome,[8],inactive
same,AC50,[6],6690 nM (active)
same,outcome,[6],inactive
C=CCOC(Cn1ccnc1)c1ccc(Cl)cc1Cl (stereo not given),outcome,[1],inactive
same,outcome,[9],inactive
same,outcome,[10],inactive
same,outcome,[3],inactive
same,outcome,[4],inactive
same,outcome,[5],inactive
same,outcome,[7],inactive
same,outcome,[6],inactive
O=C(c1ccc(O)cc1O)c1ccc(O)cc1O,outcome,[1],inactive
same,outcome,[9],inactive
same,outcome,[2],inactive
same,outcome,[10],inactive
same,outcome,[3],inactive
same,AC50,[4],2.86 µM (active)
same,AC50,[5],1320 nM (active)
same,AC50,[6],4210 nM (active)
CCCCC(CC)CN1C(=O)C2C3C=CC(C3)C2C1=O (stereo not given),outcome,[2],inactive
same,outcome,[10],inactive
same,outcome,[4],inactive
same,outcome,[5],inactive
same,outcome,[7],inactive
same,outcome,[6],inactive
C#C[C@]1(O)CC[C@H]2[C@@H]3CCC4=CC(=O)CC[C@@H]4[C@H]3CC[C@@]21CC,outcome,[1],inactive
same,outcome,[9],inactive
same,outcome,[2],inactive
same,outcome,[3],inactive
same,AC50,[4],0.522 µM (active)
same,outcome,[4],inactive
same,outcome,[7],inactive
same,outcome,[8],inactive
same,outcome,[6],inactive
CSC(=O)c1cccc2nnsc12,outcome,[3],inactive
same,outcome,[4],inactive
same,outcome,[7],inactive
same,outcome,[6],inactive
CC(C)(c1ccc(O)cc1)c1ccc(O)cc1,outcome,[1],inactive
same,outcome,[2],inactive
same,outcome,[3],inactive
same,AC50,[4],0.189 µM (active)
same,AC50,[6],2530 nM (active)
Oc1ccc(C(c2ccc(O)cc2)C(Cl)(Cl)Cl)cc1,outcome,[1],inactive
same,outcome,[9],inactive
same,outcome,[2],inactive
same,outcome,[3],inactive
same,outcome,[4],inactive
same,outcome,[5],inactive
same,outcome,[7],inactive
same,AC50,[6],3110 nM (active)
